{
  "source": "PubChem BioAssay AID2314",
  "about": "(National Center for Advancing Translational Sciences (NCATS), 2010)",
  "note": "Screen size: about 300,000 compounds; about 37,000 (12%) were called active. Rule as the data show it: active = max response mostly above about 13% (no sharp cut-off); inactive = mostly below about 14%. The sample as a whole holds a higher share of actives than the screen did.",
  "data": [
    {"assay": "Cycloheximide Counterscreen for Small Molecule Inhibitors of Shiga Toxin; also: read at 38.3 µM for the half of the compounds with a filed dose; 0% is about no effect", "conditions": "cell reporter, cycloheximide protein synthesis inhibition counterscreen; hits give high values", "values": [
      {"smiles": "CCOC(=O)c1ccccc1NC(=O)CSc1nc2ccccc2c(=O)[nH]1", "max response": "-3.39% (inactive)"},
      {"smiles": "COc1ccc(C(=O)OCC(=O)NCCCc2ccccc2)cc1OC", "max response": "0.591% (inactive)"},
      {"smiles": "Cc1ccc(C(C)C)c(OCCSc2nc3ccccc3n2CC(=O)O)c1", "max response": "-3.05% (inactive)"},
      {"smiles": "COC(=O)CSc1nc2c(c(C3CC=CCC3)c1C#N)CCC2", "note": "(configuration not stated)", "max response": "-1.01% (inactive)"},
      {"smiles": "Cc1cc(C)nc(NC(=O)C(C)N2C(=O)c3ccccc3C2=O)n1", "note": "(configuration not stated)", "max response": "-0.537% (inactive)"},
      {"smiles": "Cc1ccc2[nH]cc(CCNC(=O)C3CCCCC3)c2c1", "max response": "0.628% (inactive)"},
      {"smiles": "Cc1nc(N=C(N)N)nc2c(C)cccc12", "max response": "3.71% (inactive)"},
      {"smiles": "CCCc1nc2ccccc2c(C(=O)OCC(=O)c2ccc3c(c2)NC(=O)CO3)c1CC", "max response": "-2.81% (inactive)"},
      {"smiles": "CN(CC1CCCO1)S(=O)(=O)c1ccc(C(=O)Nc2ccc([N+](=O)[O-])cc2)cc1", "note": "(configuration not stated)", "max response": "-2.48% (inactive)"},
      {"smiles": "c1csc(-c2cn3c(n2)SCC3)c1", "max response": "22.4% (active)"},
      {"smiles": "CCC(C)NC(=O)CCCc1ccccc1", "note": "(configuration not stated)", "max response": "27.2% (active)"},
      {"smiles": "CCCCCCn1cc(C(=O)O)c(=O)c2cc(F)c(N3CCCCC3)cc21", "max response": "-0.584% (inactive)"},
      {"smiles": "CC(C)NS(=O)(=O)c1ccc(NC(=O)c2cccnc2)cc1", "max response": "-3.02% (inactive)"},
      {"smiles": "CCn1ccnc1CNC(=O)CC1C(=O)NCCN1Cc1ccc(F)cc1Cl", "note": "(configuration not stated)", "max response": "8.96% (inactive)"},
      {"smiles": "Cc1ccc(NC(=S)NCCN2CCOCC2)cc1", "max response": "-2.44% (inactive)"},
      {"smiles": "Cc1ccc(NC(=O)CN(C)C(=O)c2ccc(Br)o2)cc1", "max response": "-4.89% (inactive)"},
      {"smiles": "CCN(CC)C(=O)c1ccc(NC(=O)c2sccc2-c2ccccc2)cc1", "max response": "0.344% (inactive)"},
      {"smiles": "CC(c1ccco1)N(C(=O)Nc1ccccc1)C1CCCCC1", "note": "(configuration not stated)", "max response": "14.3% (active)"},
      {"smiles": "O=C(Nc1ccc(-c2csc(Nc3cccc(C(F)(F)F)c3)n2)cc1)c1cccc(C(F)(F)F)c1", "max response": "-4.63% (inactive)"},
      {"smiles": "O=C(CNC(=O)c1ccccc1)Oc1ccc([N+](=O)[O-])cc1", "max response": "0.695% (inactive)"},
      {"smiles": "CCS(=O)(=O)C1=NSC2=NC(=O)/C(=C\\c3ccc(OS(=O)(=O)c4ccccc4)cc3)C(=N)N21", "max response": "23.1% (active)"},
      {"smiles": "OCCCNc1nccc(-c2cc(Nc3cccc(Cl)c3)ncn2)n1", "max response": "26.9% (active)"},
      {"smiles": "COC(=O)c1c(NC(=O)C(=O)N2CCCCC2)sc2c1CC(C)(C)OC2", "max response": "-2.72% (inactive)"},
      {"smiles": "O=C(CSc1nnnn1-c1ccc(O)cc1)c1ccc(F)cc1", "max response": "23.5% (active)"},
      {"smiles": "Cc1ccc(OCc2nnc(SC3CCc4ccccc4C3=O)n2C)cc1", "note": "(configuration not stated)", "max response": "4.12% (inactive)"},
      {"smiles": "CC(C)N1CCC(N2CCN(Cc3cccnc3)CC2CCO)CC1", "note": "(configuration not stated)", "max response": "-0.86% (inactive)"},
      {"smiles": "O=S(=O)(NCCCCCCNS(=O)(=O)c1c(F)cccc1F)c1ccc2c(c1)OCCO2", "max response": "-6.04% (inactive)"}
    ]}
  ]
}
